Records with an inconclusive call do not appear. Where a call stands in place of a potency, no number is given. Unmarked numbers belong to inactive results. The source made the active and inactive calls. Calls come from the whole dose curve; as a rule, active = well fitted curve in the direction sought with a large enough effect in the repeat runs; inconclusive = weak or mixed curves; inactive = no such curve, though single readings can be large; an effect the other way counts as inactive or inconclusive.
What was measured:
[1] = target: Cytochrome P450 2C19 (Homo sapiens) (UniProt P33261); test: Cytochrome P450 Family 2 Subfamily C Member 19 (CYP2C19) small molecule antagonists: luciferase reporter qHTS assay (AID 1671197); note: nearly all actives have a fitted effect of over 65% in size; note: potency is the fitted concentration of half-maximal effect; for activity change, negative = inhibition: series mostly up to about 120 µM
How it was run: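 Enzyme-substrate mix with proluciferin substrate (P450-Glo CYP2C19 system) preincubated with compounds 10 min at room temperature; NADPH regeneration solution added, 37C for 1 h; detection reagent stops reaction, luminescence read after 20 min. Ketoconazole positive control.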

[2] = target: Cytochrome P450 2C9 (Homo sapiens) (UniProt P11712); test: Cytochrome P450 Family 2 Subfamily C Member 9 (CYP2C9) small molecule antagonists: luciferase reporter qHTS assay (AID 1671198); note: nearly all actives have a fitted effect of over 50% in size; note: potency is the fitted concentration of half-maximal effect; for activity change, negative = inhibition: series mostly up to about 120 µM
How it was run: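 Enzyme-substrate mix preincubated with compound 10 min at room temperature; reaction started with NADPH regeneration solution, 1 h 37C. Luminescent luciferin product read after 20 min detection reagent.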

[3] = target: Cytochrome P450 1A2 (Homo sapiens) (UniProt P05177); test: Cytochrome P450 Family 1 Subfamily A Member 2 (CYP1A2) small molecule antagonists: luciferase reporter qHTS assay (AID 1671199); note: nearly all actives have a fitted effect of over 50% in size; note: potency is the fitted concentration of half-maximal effect; for activity change, negative = inhibition: series mostly up to about 120 µM
How it was run: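 Enzymatic CYP1A2 assay, human, luminescent: 10 min compound–enzyme–substrate preincubation, 1 h NADPH-dependent turnover, 20 min detection step, room temperature throughout. Reduced light indicates lower CYP1A2 activity.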

[4] = target: Voltage-gated inwardly rectifying potassium channel KCNH2 (Homo sapiens) (UniProt Q12809); test: Human Ether-a-go-go-Related Gene (hERG) channel small molecule antagonists: fluorescence cell-based qHTS assay (AID 1671200);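 note: hERG-expressing U2OS cells given a thallium stimulus after FluxOR II dye loading; series mostly up to about 77 µM; nearly all actives have a fitted effect of over 50% in size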
How it was run: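 Kinetic two-minute fluorescence traces, sampled at 1 s, were collected following thallium stimulus of U2OS cells (1000 per well) that had been cultured overnight at 37 C and loaded with FluxOR II.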

[5] = target: Cytochrome P450 3A4 (Homo sapiens) (UniProt P08684); test: Cytochrome P450 Family 3 Subfamily A Member 4 (CYP3A4) small molecule antagonists: luciferase reporter qHTS assay (AID 1671201); note: nearly all actives have a fitted effect of over 50% in size; note: potency is the fitted concentration of half-maximal effect; for activity change, negative = inhibition: series mostly up to about 120 µM
How it was run: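 Proluciferin-to-luciferin conversion by CYP3A4, NADPH-regenerated, 1 h RT; luminescence read as RLU. Ketoconazole as control.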

Chain of Cytochrome P450 2C9 (Homo sapiens) (P11712 whole entry, looked up): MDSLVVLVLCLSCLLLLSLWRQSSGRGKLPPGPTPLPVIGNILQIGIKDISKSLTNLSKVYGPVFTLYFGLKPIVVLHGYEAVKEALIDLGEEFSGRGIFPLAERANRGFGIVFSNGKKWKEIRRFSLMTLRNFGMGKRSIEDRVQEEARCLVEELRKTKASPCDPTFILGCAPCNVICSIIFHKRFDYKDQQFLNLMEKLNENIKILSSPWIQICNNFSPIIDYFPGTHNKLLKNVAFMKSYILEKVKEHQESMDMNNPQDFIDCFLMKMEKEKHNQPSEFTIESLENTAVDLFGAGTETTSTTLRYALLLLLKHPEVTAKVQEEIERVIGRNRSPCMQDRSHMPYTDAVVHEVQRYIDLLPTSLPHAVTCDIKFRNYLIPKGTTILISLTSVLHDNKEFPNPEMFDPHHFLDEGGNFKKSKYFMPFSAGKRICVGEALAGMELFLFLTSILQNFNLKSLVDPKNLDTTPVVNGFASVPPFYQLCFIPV
Chain of Cytochrome P450 1A2 (Homo sapiens) (P05177 whole entry, looked up): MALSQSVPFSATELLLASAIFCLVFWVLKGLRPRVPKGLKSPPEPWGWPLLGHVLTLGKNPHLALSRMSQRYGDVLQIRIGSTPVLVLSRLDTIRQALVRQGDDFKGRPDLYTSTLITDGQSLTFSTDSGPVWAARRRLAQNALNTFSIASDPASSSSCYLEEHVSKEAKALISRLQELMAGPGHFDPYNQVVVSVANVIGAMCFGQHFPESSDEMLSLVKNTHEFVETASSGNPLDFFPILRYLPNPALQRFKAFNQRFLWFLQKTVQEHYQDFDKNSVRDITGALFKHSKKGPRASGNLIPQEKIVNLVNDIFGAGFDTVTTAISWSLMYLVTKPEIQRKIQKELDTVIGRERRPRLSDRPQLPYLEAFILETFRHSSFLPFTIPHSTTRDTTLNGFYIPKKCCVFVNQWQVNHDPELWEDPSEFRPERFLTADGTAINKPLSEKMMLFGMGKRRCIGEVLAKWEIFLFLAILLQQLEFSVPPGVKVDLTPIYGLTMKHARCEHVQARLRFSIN
Chain of Cytochrome P450 2C19 (Homo sapiens) (P33261 whole entry, looked up): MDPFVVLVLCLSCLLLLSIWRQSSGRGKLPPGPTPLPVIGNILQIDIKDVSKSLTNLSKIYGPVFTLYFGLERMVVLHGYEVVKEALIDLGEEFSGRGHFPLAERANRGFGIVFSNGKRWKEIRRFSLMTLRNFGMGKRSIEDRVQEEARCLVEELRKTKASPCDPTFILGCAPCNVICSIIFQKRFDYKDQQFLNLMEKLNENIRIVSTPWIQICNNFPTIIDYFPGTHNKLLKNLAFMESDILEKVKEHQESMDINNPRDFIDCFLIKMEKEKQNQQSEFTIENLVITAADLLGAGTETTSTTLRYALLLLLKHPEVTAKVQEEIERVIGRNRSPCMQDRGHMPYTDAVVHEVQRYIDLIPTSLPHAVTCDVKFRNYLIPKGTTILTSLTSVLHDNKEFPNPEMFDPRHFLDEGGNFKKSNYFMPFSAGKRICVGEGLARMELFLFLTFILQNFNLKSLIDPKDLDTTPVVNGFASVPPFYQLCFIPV
Chain of Cytochrome P450 3A4 (Homo sapiens) (P08684 whole entry, looked up): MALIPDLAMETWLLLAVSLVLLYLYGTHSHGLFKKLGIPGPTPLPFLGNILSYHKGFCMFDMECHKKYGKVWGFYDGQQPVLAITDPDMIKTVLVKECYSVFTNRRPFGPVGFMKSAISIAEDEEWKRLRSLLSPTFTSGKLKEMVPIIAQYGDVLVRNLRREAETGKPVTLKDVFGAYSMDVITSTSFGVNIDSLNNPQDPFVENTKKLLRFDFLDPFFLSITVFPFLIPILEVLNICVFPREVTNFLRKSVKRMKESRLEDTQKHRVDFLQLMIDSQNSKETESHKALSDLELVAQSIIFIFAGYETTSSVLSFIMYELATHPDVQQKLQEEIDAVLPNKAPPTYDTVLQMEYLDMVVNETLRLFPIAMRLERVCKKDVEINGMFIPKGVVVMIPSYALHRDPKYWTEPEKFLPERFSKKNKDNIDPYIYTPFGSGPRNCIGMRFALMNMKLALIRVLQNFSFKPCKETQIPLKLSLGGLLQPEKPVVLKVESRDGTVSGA
Chain of Voltage-gated inwardly rectifying potassium channel KCNH2 (Homo sapiens) (Q12809 whole entry, looked up): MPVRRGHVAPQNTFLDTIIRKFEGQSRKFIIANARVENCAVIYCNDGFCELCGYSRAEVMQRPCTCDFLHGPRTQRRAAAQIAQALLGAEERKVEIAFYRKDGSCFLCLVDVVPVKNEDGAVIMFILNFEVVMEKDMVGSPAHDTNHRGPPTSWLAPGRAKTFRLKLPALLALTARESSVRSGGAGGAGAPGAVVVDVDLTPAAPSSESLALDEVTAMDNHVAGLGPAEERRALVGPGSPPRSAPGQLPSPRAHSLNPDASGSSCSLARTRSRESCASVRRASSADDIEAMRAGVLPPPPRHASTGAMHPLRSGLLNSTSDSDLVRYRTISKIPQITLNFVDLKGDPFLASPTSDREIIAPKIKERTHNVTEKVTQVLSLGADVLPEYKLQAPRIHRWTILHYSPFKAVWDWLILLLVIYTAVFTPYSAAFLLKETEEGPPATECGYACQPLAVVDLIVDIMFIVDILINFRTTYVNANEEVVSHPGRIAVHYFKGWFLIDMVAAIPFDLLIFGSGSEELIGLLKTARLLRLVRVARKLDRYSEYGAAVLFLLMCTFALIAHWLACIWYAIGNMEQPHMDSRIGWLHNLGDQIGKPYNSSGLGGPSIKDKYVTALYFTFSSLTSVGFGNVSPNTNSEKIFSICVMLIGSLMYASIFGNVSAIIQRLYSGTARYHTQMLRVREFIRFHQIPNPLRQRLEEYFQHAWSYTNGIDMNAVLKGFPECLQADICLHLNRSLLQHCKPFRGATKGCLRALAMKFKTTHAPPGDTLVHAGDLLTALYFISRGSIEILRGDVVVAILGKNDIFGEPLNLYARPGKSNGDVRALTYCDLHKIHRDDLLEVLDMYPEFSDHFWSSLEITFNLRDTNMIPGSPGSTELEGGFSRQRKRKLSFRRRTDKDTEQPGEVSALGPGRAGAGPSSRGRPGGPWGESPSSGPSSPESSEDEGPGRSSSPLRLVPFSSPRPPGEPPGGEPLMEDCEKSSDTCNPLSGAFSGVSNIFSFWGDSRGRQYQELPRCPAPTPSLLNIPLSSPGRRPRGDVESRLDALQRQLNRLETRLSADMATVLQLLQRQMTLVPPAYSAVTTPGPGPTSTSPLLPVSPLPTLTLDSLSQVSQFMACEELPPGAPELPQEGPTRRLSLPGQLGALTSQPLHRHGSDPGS

CC(C)CC(C)(N)C#N (stereo not given)
Potency [1]: inactive | Potency [2]: inactive | Potency [3]: inactive | Potency [4]: inactive | Potency [5]: inactive

CC(N)C12CC3CC(CC(C3)C1)C2 (stereo not given)
Potency [1]: inactive | Potency [2]: inactive | Potency [3]: inactive | Potency [4]: inactive | Potency [5]: inactive

Cc1cccc(C)c1NC(=O)CC12CCCN1CCC2
Potency [1]: inactive | Potency [2]: inactive | Potency [3]: inactive | Potency [5]: inactive

CC(=O)c1ccc2ccccc2c1
Potency [1]: 28.3 µM (active) | Potency [2]: inactive | Potency [3]: 7.96 µM (active) | Potency [4]: inactive | Potency [5]: inactive

CCCC[N+](C)(CCCC)CCCC
Potency [1]: inactive | Potency [2]: inactive | Potency [3]: inactive | Potency [5]: inactive

CC(C)(C)c1ccc(-c2ccc(C(C)(C)C)cc2)cc1
Potency [1]: inactive | Potency [2]: inactive | Potency [3]: inactive | Potency [5]: inactive

N[C@H](C(=O)O)[C@@H](O)c1ccc(O)c(O)c1
Potency [1]: inactive | Potency [2]: inactive | Potency [3]: inactive | Potency [4]: inactive | Potency [5]: inactive

Cc1ccccc1N=C(N)N=C(N)N
Potency [1]: inactive | Potency [2]: inactive | Potency [3]: inactive | Potency [4]: inactive | Potency [5]: inactive

CO[Si](C)(OC)c1ccccc1
Potency [1]: 7.1 µM (active) | Potency [2]: 35.6 µM (active) | Potency [4]: inactive | Potency [5]: 25.2 µM (active)

Cc1ccc(-c2ccccc2C#N)cc1
Potency [1]: 17.4 µM (active) | Potency [3]: 13.8 µM (active) | Potency [4]: inactive

CCCO[Si](OCCC)(OCCC)OCCC
Potency [1]: inactive | Potency [2]: inactive | Potency [4]: inactive | Potency [5]: inactive

O=C(CO)[C@@H](O)[C@H](O)[C@H](O)CO
Potency [1]: inactive | Potency [2]: inactive | Potency [5]: inactive

CCCCc1nc(Cl)c(CO)n1Cc1ccc(-c2ccccc2-c2nn[nH]n2)cc1
Potency [1]: inactive | Potency [3]: inactive | Potency [4]: inactive

O=CN(CCO)CCO
Potency [1]: inactive | Potency [2]: inactive | Potency [4]: inactive | Potency [5]: inactive

CCOCC(C)O (stereo not given)
Potency [1]: inactive | Potency [2]: inactive | Potency [4]: inactive | Potency [5]: inactive

NC(=O)Cc1cccc2ccccc12
Potency [1]: inactive | Potency [2]: inactive | Potency [4]: inactive | Potency [5]: inactive

O=C(O)CNC(=O)c1ccc(CO)o1
Potency [1]: inactive | Potency [3]: inactive | Potency [4]: inactive | Potency [5]: inactive

O=C(O)CCCC[P+](c1ccccc1)(c1ccccc1)c1ccccc1
Potency [1]: inactive | Potency [3]: inactive | Potency [4]: inactive | Potency [5]: inactive

CCCCN(CCC(=O)OCC)C(C)=O
Potency [1]: 35.6 µM (active) | Potency [2]: inactive | Potency [4]: inactive | Potency [5]: inactive

CNC(=O)Nc1ccc(Cl)c(Cl)c1
Potency [1]: 28.3 µM (active) | Potency [3]: 5.03 µM (active) | Potency [4]: inactive

C=CC(C)(CCC=C(C)C)OC(=O)CC (stereo not given)
Potency [1]: 35.6 µM (active) | Potency [2]: 31.7 µM (active) | Potency [4]: inactive | Potency [5]: 28.3 µM (active)

CCCCCCCCCCOc1cc2c(=O)c(C(=O)OCC)c[nH]c2cc1OCC
activity change, negative = inhibition [1]: 52.8% [at 10.5 µM] | activity change, negative = inhibition [2]: 6.88% [at 10.5 µM] | activity change, negative = inhibition [3]: 7.05% [at 10.5 µM] | activity change, negative = inhibition [5]: 13.5% [at 10.5 µM]

CCCCOCCOC(=O)CCCCCCCCC(=O)OCCOCCCC
Potency [1]: 31.7 µM (active) | Potency [2]: 35.6 µM (active) | Potency [4]: inactive | Potency [5]: inactive

c1ccc(CCc2ccccc2)cc1
Potency [1]: inactive | Potency [3]: inactive | Potency [4]: inactive | Potency [5]: inactive

Cc1cc(C)c(N=Nc2c(O)c(S(=O)(=O)O)cc3cc(S(=O)(=O)O)ccc23)cc1C
activity change, negative = inhibition [1]: 9.38% [at 10.5 µM] | activity change, negative = inhibition [2]: 1.8% [at 10.5 µM] | activity change, negative = inhibition [4]: -0.475% [at 6.97 µM] | activity change, negative = inhibition [5]: 1.68% [at 10.5 µM]

c1ccc2sc(SN3CCOCC3)nc2c1
Potency [1]: 17.4 µM (active) | Potency [2]: 17.4 µM (active) | Potency [4]: inactive

CCCCCCCCCCCCSC
Potency [1]: inactive | Potency [2]: inactive | Potency [4]: inactive | Potency [5]: inactive

CC[N+](CC)(CC(=O)Nc1c(C)cccc1C)Cc1ccccc1 (tested in a mixture with another compound)
Potency [1]: 52.3 µM (active) | Potency [3]: inactive

CCCn1cc[n+](C)c1C
Potency [1]: inactive | Potency [2]: inactive | Potency [5]: inactive

CCCCCCC#CC(=O)OC
Potency [1]: inactive | Potency [2]: inactive | Potency [4]: inactive

CCN1C=CN(C)C1C (stereo not given)
Potency [1]: inactive | Potency [3]: inactive | Potency [4]: inactive | Potency [5]: inactive

CC(C)(C)C(=O)Oc1ccc(S(=O)(=O)Nc2ccccc2C(=O)NCC(=O)O)cc1
Potency [1]: inactive | Potency [3]: inactive | Potency [4]: inactive | Potency [5]: inactive

NC(CCC(=O)O)C(=O)O (stereo not given)
Potency [1]: inactive | Potency [3]: inactive | Potency [4]: inactive | Potency [5]: inactive

CC/C=C\CCOC(C)OCC (stereo not given)
Potency [1]: inactive | Potency [2]: inactive | Potency [4]: inactive | Potency [5]: inactive

CC(=O)O[C@@]12CO[C@@H]1C[C@H](O)[C@@]1(C)C(=O)[C@H](O)C3=C(C)[C@@H](OC(=O)[C@H](O)[C@@H](NC(=O)OC(C)(C)C)c4ccccc4)C[C@@](O)([C@@H](OC(=O)c4ccccc4)[C@H]21)C3(C)C
Potency [1]: inactive | Potency [3]: inactive

COc1ccc2cc1Oc1cc3c(cc1OC)CC[N+](C)(C)[C@H]3Cc1ccc(cc1)Oc1c(OC)c(OC)cc3c1[C@@H](C2)[N+](C)(C)CC3
Potency [1]: inactive | Potency [2]: inactive | Potency [3]: inactive | Potency [5]: inactive

CC12CCC(C(=O)C1=O)C2(C)C (stereo not given)
Potency [1]: inactive | Potency [2]: inactive | Potency [4]: inactive | Potency [5]: inactive

C[N+]1(C)CCCC(OC(=O)C(O)(c2ccccc2)c2ccccc2)C1 (stereo not given)
Potency [1]: inactive | Potency [3]: inactive | Potency [4]: inactive | Potency [5]: inactive

CCOc1ccc2nc(S(N)(=O)=O)sc2c1
Potency [1]: inactive | Potency [3]: 4.07 µM (active) | Potency [4]: inactive | Potency [5]: inactive

C=CCCCCCCCCC(=O)OCC
Potency [1]: inactive | Potency [2]: inactive | Potency [5]: inactive

CC(C(=O)O)c1cccc(Oc2ccccc2)c1 (stereo not given)
Potency [1]: inactive | Potency [3]: inactive | Potency [4]: inactive | Potency [5]: inactive

O=C(c1ccccc1)C1(O)CCCCC1
Potency [1]: 11.2 µM (active) | Potency [2]: 35.6 µM (active) | Potency [4]: inactive | Potency [5]: inactive

Clc1cc(Cl)c(Cl)nc1Cl
Potency [1]: inactive | Potency [2]: inactive | Potency [4]: inactive | Potency [5]: inactive

CC(C)(C)C(=O)c1ccccc1
Potency [1]: inactive | Potency [2]: inactive | Potency [4]: inactive | Potency [5]: inactive

CCOC(=O)c1cnc2c(cnn2CC)c1NN=C(C)C
Potency [1]: 30.9 µM (active) | Potency [3]: 2.04 µM (active) | Potency [4]: inactive

NC(=O)NC1N=C([O][Al])NC1=O (stereo not given)
Potency [1]: inactive | Potency [2]: inactive | Potency [4]: inactive

CC1=NN(c2cc(S(=O)(=O)O)ccc2Cl)C(=O)C1N=Nc1ccccc1 (stereo not given)
Potency [2]: inactive | Potency [3]: inactive | Potency [4]: inactive | Potency [5]: inactive

O=C(O)c1cc(C(=O)O)cc(C(=O)O)c1
Potency [2]: inactive | Potency [3]: inactive | Potency [4]: inactive | Potency [5]: inactive

CC(COc1ccccc1)NN (stereo not given)
Potency [2]: inactive | Potency [3]: inactive | Potency [5]: inactive

Cc1ccc(C(=O)Nc2ccc(S(=O)(=O)O)c3cc(S(=O)(=O)O)cc(S(=O)(=O)O)c23)cc1NC(=O)c1cccc(NC(=O)Nc2cccc(C(=O)Nc3cc(C(=O)Nc4ccc(S(=O)(=O)O)c5cc(S(=O)(=O)O)cc(S(=O)(=O)O)c45)ccc3C)c2)c1
Potency [2]: inactive | Potency [5]: inactive

C[C@@H]1C[C@H]2[C@@H]3C[C@H](F)C4=CC(=O)C(Cl)=C[C@]4(C)[C@@]3(F)[C@@H](O)C[C@]2(C)[C@@]1(O)C(=O)CO
Potency [3]: inactive | Potency [4]: inactive

O=S(=O)(O)c1cc(O)c(O)c(S(=O)(=O)O)c1
Potency [2]: inactive | Potency [3]: inactive | Potency [4]: inactive | Potency [5]: inactive

COc1cc2c(cc1OC)-c1cc3ccc(OC)c(OC)c3c[n+]1CC2
Potency [3]: 35.9 µM (active) | Potency [4]: inactive

O=S(=O)(O)c1cccc(S(=O)(=O)O)c1
Potency [2]: inactive | Potency [3]: inactive | Potency [4]: inactive | Potency [5]: inactive

Source: PubChem BioAssay (Tox21)
